# In PubChem BioAssay (Tox21):
# Activity calls are given as the source filed them. A call without a number means that no potency is given here. Unless noted, the call rests on the fitted dose curve.
# Biological target: Estrogen receptor (Homo sapiens) (UniProt P03372)
# Assay: qHTS assay to identify small molecule agonists of the estrogen receptor alpha (ER-alpha) signaling pathway (AID 743075);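 further: HEK293 GripTite cells with ER-alpha and UAS-driven beta-lactamase reporter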
# Settings: HEK293 ER-alpha-UAS-bla, beta-lactamase FRET ratio, 18 h; series mostly up to 70.1 µM
# Potency means the concentration at half of the fitted maximal effect.
# Estrogen receptor (Homo sapiens), sequence (P03372 whole entry, looked up): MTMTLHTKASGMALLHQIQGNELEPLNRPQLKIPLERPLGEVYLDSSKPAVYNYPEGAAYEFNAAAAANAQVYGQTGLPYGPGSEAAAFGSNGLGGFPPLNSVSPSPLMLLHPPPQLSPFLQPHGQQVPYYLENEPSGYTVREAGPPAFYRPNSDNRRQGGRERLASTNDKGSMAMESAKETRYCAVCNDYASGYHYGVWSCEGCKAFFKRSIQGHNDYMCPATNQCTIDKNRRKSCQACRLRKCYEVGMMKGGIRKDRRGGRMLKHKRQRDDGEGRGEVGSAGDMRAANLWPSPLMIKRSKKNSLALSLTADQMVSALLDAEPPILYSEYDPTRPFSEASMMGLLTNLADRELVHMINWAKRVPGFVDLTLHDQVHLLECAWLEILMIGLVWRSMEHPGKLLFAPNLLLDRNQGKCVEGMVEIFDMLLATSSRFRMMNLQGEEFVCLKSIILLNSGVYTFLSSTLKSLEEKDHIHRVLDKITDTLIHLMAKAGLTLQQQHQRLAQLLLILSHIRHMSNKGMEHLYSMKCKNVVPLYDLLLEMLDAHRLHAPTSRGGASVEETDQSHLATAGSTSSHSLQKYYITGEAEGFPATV
Structure (SMILES),Potency,activation
O=C(NC(=O)c1c(F)cccc1F)Nc1cc(Cl)c(F)c(Cl)c1F,inactive,–
O=C(Cl)C(Cl)(Cl)Cl,inactive,–
CN(C)CCN(C)C,inactive,–
C=C(Cl)CCl,inactive,–
CC(Cc1ccccc1)NCCn1cnc2c1c(=O)n(C)c(=O)n2C (stereo not given),inactive,–
O=C(Cl)C(Cl)Cl,inactive,–
Brc1c(Br)c(Br)c(Br)c(Br)c1Br,–,2.61% [at 6.71 µM] (inactive)
CCNc1nc(Cl)nc(NC(C)(C)C)n1,61.6 µM [inconclusive] (active),–
CC[C@H](O)C(C[C@H](C)N(C)C)(c1ccccc1)c1ccccc1,inactive,–
N#CN=C1SCCN1Cc1ccc(Cl)nc1,inactive,–
CC(C)(N)Cc1ccc(Cl)cc1,inactive,–
CC(C)(O)C(Cl)(Cl)Cl,inactive,–
C#CCOC(=O)/C=C(C)/C=C/CC(C)CCCC(C)C (stereo not given),inactive,–
CCOc1cc(OP(=S)(OC)OC)nc(CC)n1,inactive,–
CCC(C(N)=O)N1CCCC1=O (stereo not given),inactive,–
NNCc1ccccc1,inactive,–
CCN[C@H](C)Cc1cccc(C(F)(F)F)c1,inactive,–
CCN(CCO)CCn1c(Cc2ccccc2)nc2c1c(=O)n(C)c(=O)n2C,inactive,–
O=C(Cl)OCc1ccccc1,inactive,–
CCNP(=S)(OC)O/C(C)=C/C(=O)OC(C)C (stereo not given),inactive,–
CN(C)C1CCCCC1,inactive,–
CN1C(=O)COc2c(C(=O)NC3CN4CCC3CC4)cc(Cl)cc21 (stereo not given),inactive,–
C[C@H](CN1CCOCC1)C(C(=O)N1CCCC1)(c1ccccc1)c1ccccc1,inactive,–
O=C(Cl)/C=C/C(=O)Cl,inactive,–

# Biological target: Estrogen receptor (Homo sapiens) (UniProt P03372)
# Assay: qHTS assay to identify small molecule agonists of the estrogen receptor alpha (ER-alpha) signaling pathway using the BG1 cell line (AID 743079; active means well fitted activation curve with a large enough effect in the repeat runs; inconclusive means weak or mixed curves, or effect the other way; inactive means no such curve, though single readings can be large or run the other way; further: nearly all actives have a fitted effect of over 20% in size)
# Settings: BG1Luc4E2 cells, ERE-luciferase agonist, 22 h
row,Structure (SMILES),Potency
1,CCNc1nc(Cl)nc(NC(C)(C)C)n1,9.69 µM (active)
2,CCC(C(N)=O)N1CCCC1=O (stereo not given),21.1 µM (active)
3,NNCc1ccccc1,62.3 µM (active)

# Same assay, conditions: BG1Luc4E2 cells, ERE-luciferase agonist, 22 h; at 70.3 µM (top of the series)
row,Structure (SMILES),activation
1,O=C(NC(=O)c1c(F)cccc1F)Nc1cc(Cl)c(F)c(Cl)c1F,11.8% (inactive)
2,CN(C)CCN(C)C,18.6% (inactive)
3,C=C(Cl)CCl,0.667% (inactive)
4,CC(Cc1ccccc1)NCCn1cnc2c1c(=O)n(C)c(=O)n2C (stereo not given),-17.2% (inactive)
5,O=C(Cl)C(Cl)Cl,0.358% (inactive)
6,N#CN=C1SCCN1Cc1ccc(Cl)nc1,-2.73% (inactive)
7,CC(C)(N)Cc1ccc(Cl)cc1,0.193% (inactive)
8,CC(C)(O)C(Cl)(Cl)Cl,7.26% (inactive)
9,CCOc1cc(OP(=S)(OC)OC)nc(CC)n1,-2.44% (inactive)
10,CCN[C@H](C)Cc1cccc(C(F)(F)F)c1,-8.58% (inactive)
11,CCN(CCO)CCn1c(Cc2ccccc2)nc2c1c(=O)n(C)c(=O)n2C,6.52% (inactive)
12,CCNP(=S)(OC)O/C(C)=C/C(=O)OC(C)C (stereo not given),10.8% (inactive)
13,CN1C(=O)COc2c(C(=O)NC3CN4CCC3CC4)cc(Cl)cc21 (stereo not given),18.3% (inactive)
